Values joined by “and” are separate entries in the source; they are usually repeats but may differ in a detail not shown here. Identical values can stand only once. Results filed as inconclusive are left out. Active and inactive are the calls of the source. Calls come from the whole dose curve; as a rule, active = well fitted curve in the direction sought with a large enough effect; inconclusive = small, poorly fitted or top-dose-only effect, or another doubt; inactive = no such curve, though single readings can be large; an effect the other way counts as inactive or inconclusive.
Test system: not listed separately
Experiment: S16 Schwann cell viability assay (CellTiter-Glo assay) (AID 624031);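 note: native untransfected S16 rat Schwann cells; cellular ATP luminescence as a viability measure; plate controls were DMSO-treated cells for no effect and cell-free wells for full effect; nearly all actives have a fitted effect of over 70% in size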
Conditions: S16 rat Schwann cells viability, 24 h; series mostly up to 57.5 µM; activity change, negative = cytotoxicity: at the top concentration
Method in brief: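 Following overnight culture in 10% FBS DMEM, parental S16 rat Schwann cells are dosed for 24 h at 37 °C. Viability is read as CellTiter-Glo luminescence and expressed as % activity relative to DMSO (0%) and no-cell wells.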

With `C#CC1(O)CCC2C3CCC4=CC(=O)CCC4(C)C3CCC21C` (configuration not stated) as the compound, how does the “activity change, negative = cytotoxicity” value read?
Its value is -4.6% (inactive).

With `Cc1ccc(Cl)c(O)c1` as the compound, how does the “activity change, negative = cytotoxicity” value read?
The value was 6.23% (inactive).

For `CC(=O)OCC1=C(C(=O)O)N2C(=O)[C@@H](N)[C@@H]2SC1`, which “activity change, negative = cytotoxicity” value is on record?
Its value is -4.12% [at 25.7 µM] (inactive).

Biological target: Glutaminase kidney isoform, mitochondrial (Homo sapiens) (UniProt O94925)
Experiment: qHTS for Inhibitors of Glutaminase (GLS): LOPAC Validation (AID 624146); note: nearly all actives have a fitted effect of over 60% in size; note: potency is the fitted concentration of half-maximal effect;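 for activity change, negative = inhibition: glutamate product detected by oxidase and peroxidase coupled Amplex red fluorescence gain; % is set by controls: 0 for no effect and ±100 for the full control effect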
Conditions: glutaminase enzyme activity inhibition; series mostly up to 46.1 µM; activity change, negative = inhibition: at the top concentration
Method in brief: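 Human kidney-isoform GLS in 45 mM KH2PO4 pH 8.2, 0.02% Tween-20, with compound, started with 1mM L-Glutamine (added stock). Glutamate oxidase/HRP/Amplex red coupled fluorescence read at start and after 30 min at RT.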

Chain of Glutaminase kidney isoform, mitochondrial (Homo sapiens) (O94925 whole entry, looked up, canonical isoform): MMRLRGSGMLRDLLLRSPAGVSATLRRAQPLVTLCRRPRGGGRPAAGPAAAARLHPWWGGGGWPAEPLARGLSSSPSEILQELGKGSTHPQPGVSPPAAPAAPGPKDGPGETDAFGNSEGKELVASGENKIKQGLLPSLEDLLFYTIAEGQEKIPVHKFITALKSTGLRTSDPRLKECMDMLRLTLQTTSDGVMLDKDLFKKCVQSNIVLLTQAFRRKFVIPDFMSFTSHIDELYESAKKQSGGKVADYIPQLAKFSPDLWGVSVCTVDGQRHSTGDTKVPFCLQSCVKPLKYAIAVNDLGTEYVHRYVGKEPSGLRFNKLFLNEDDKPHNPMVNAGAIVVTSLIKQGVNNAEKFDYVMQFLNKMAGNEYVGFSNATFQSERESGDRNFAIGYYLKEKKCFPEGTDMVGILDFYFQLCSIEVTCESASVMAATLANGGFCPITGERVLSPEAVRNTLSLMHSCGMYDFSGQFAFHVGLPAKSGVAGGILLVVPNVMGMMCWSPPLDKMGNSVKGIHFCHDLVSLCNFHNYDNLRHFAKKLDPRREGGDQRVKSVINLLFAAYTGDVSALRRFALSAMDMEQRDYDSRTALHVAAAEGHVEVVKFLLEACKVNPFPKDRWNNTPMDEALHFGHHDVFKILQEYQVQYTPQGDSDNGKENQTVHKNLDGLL

With `O=C(O)CC[N+](=O)[O-]` as the compound, how does the “activity change, negative = inhibition” value read?
The value was -5.09% (inactive).

With `NC(N)=NOCCC(N)C(=O)O` (configuration not stated) as the compound, how does the “activity change, negative = inhibition” value read?
The value was -17.9% (inactive).

For `CC(Cc1ccc(O)cc1)NCC(O)c1cc(O)cc(O)c1` (configuration not stated), which Potency is on record?
The Potency was 4.47 µM (active).

For `CC(C)Oc1cccnc1N(C)C1CCN(Cc2ccccc2)CC1`, which “activity change, negative = inhibition” value is on record?
The value was -32.6% (inactive).

With `Cn1cnc(CCN)c1` as the compound, how does the “activity change, negative = inhibition” value read?
The value was -23.5% (inactive).

Which “activity change, negative = inhibition” value does the source give for `c1ccc(CCCN2CCN(CCOC(c3ccccc3)c3ccccc3)CC2)cc1` here?
Its value is 161% (inactive).

With `NC(CP(=O)(O)O)C(=O)O` (configuration not stated) as the compound, how does the “activity change, negative = inhibition” value read?
Its value is -11.5% (inactive).

With `NC(CCP(=O)(O)O)C(=O)O` (configuration not stated) as the compound, how does the “activity change, negative = inhibition” value read?
Its value is -12.1% (inactive).

Which “activity change, negative = inhibition” value does the source give for `NCCc1c[nH]c2ccc(O)cc12` here?
The value was -31.9% (inactive).

For `CNCCc1ccc(O)c(O)c1`, which “activity change, negative = inhibition” value is on record?
Its value is 138% (inactive).

Which “activity change, negative = inhibition” value does the source give for `O=C(O)Cc1cnc[nH]1` here?
Its value is 264% (inactive).

For `COc1ccc2c(c[n+](C)c3c4cc5c(cc4ccc23)OCO5)c1OC`, which Potency is on record?
Its Potency is 3.16 µM (active).

With `CCCN1CCO[C@@H]2c3cc(O)ccc3OC[C@H]21` as the compound, how does the Potency read?
The Potency was 4.47 µM (active) and 1.41 µM (active).

For `c1ccc2sc(C3(N4CCCCC4)CCCCC3)cc2c1`, which “activity change, negative = inhibition” value is on record?
Its value is -13.1% (inactive).

Which “activity change, negative = inhibition” value does the source give for `C[C@@H]1O[C@H](C[N+](C)(C)C)C[C@H]1O` here?
The value was -14.5% (inactive).

For `CC[C@@]1(O)C(=O)OCc2c1cc1n(c2=O)Cc2cc3ccccc3nc2-1`, which “activity change, negative = inhibition” value is on record?
The value was -5.5% (inactive).

For `C[C@]12CCC3C(CC[C@H]4C[C@H](O)CC[C@]34C)C1CC[C@@H]2C(=O)CO` (some centres not stated), which “activity change, negative = inhibition” value is on record?
The value was -20.5% (inactive).

With `S=C(NC1CCCCC1)N1CCC(c2cnc[nH]2)CC1` as the compound, how does the “activity change, negative = inhibition” value read?
The value was -11.2% (inactive).

Which Potency does the source give for `C[N+]1(C)C2CCC1CC(OC(=O)C(CO)c1ccccc1)C2` (configuration not stated) here?
The Potency was “inactive”.

Reference: PubChem BioAssay (NCATS)
